# Source: PubChem BioAssay (National Center for Advancing Translational Sciences (NCATS))
# A selection: hits, their analogues and other compounds. The true share with any hit is near 12%.
# HP1b binding inh = blocks HP1-beta chromodomain binding to methylated histone tails | AlphaScreen HP1-beta / biotin-H3K9me3 peptide binding | Potency, µM (series often up to 114 µM), without a hit: at the top dose activity change, negative = inhibition, most hits filed as inhibitors | 0.56% of 390,000 active | AID 540317; also: nearly all actives have a fitted effect of over 70% in size
# Target sequence (P83916 whole entry, looked up): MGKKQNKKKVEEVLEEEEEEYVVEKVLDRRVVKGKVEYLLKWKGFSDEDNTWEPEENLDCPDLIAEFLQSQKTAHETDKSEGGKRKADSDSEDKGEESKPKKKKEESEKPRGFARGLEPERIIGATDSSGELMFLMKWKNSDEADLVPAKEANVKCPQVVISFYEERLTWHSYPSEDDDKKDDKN
#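 AlphaScreen: HP1-beta (50 nM) preformed 30 min with biotin-H3(1-18)K9me3 peptide (50 nM) in PBS pH 7.4, 0.01% Tween-20. Compound added for 30 min at RT, then streptavidin donor/nickel chelate acceptor beads (10 ug/mL) for 30 min.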
# JMJD2A Tudor = blocks the human JMJD2A Tudor domain; AID 504339; O75164; AlphaScreen JMJD2A-Tudor / H3K4me3 peptide binding; 4.4% of 390,000 active; Potency, µM (doses to about 114 µM), for the others: top-dose activity change, negative = inhibition, usual class: inhibitors; also: % is scaled to controls: 0 for no effect and ±100 for the full control effect; nearly all actives have a fitted effect of over 50% in size
# L3MBTL1 block = L3MBTL1 (human) inhibition | AlphaScreen L3MBTL1–H3K9me1 peptide binding | Potency, µM (series often up to 57.1 µM), for the others: top-dose activity, negative = inhibition, most hits filed as inhibitors | Q9Y468 | AID 485360 | 0.66% of 230,000 active; also: % is scaled to controls: 0 for no effect and ±100 for the full control effect; nearly all actives have a fitted effect of over 60% in size
#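 L3MBTL1 (50 nM) pre-complexed 30 min with biotinylated H3(1-15)K9me1 peptide (75 nM), then compounds added for 30 min at room temperature; AlphaScreen streptavidin donor/nickel chelate acceptor beads (10 ug/mL final) read after 30 min dark incubation.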
# Sfp inh = Sfp phosphopantetheinyl transferase inhibition; Potency, µM, for inactives: largest response in the series, negative = inhibition, hits mostly inhibitors; 3.5% of 310,000 active; AID 1490; Biochemical Sfp PPTase activity, qHTS;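 also: the enzyme is Sfp with the accession as filed and its product quenches rhodamine fluorescence; 0% = enzyme reaction without inhibitor and -100% = no enzyme wells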
#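 Compounds were incubated with enzyme (final 15 nM) for 15 min at room temperature before substrate addition started the reaction. Fluorescence at 525 nm excitation, 598 nm emission was recorded immediately and after 30 minutes.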
# BAZ2B block = blocks human BAZ2B; Q9UIF8; AlphaScreen BAZ2B-H3K14Ac peptide displacement; Potency, µM (top dose mostly 114 µM), for the others: at the top dose activity change, negative = inhibition, hits mostly inhibitors; 4.4% of 360,000 active; AID 504333; also: % is scaled to controls: 0 for no effect and ±100 for the full control effect; nearly all actives have a fitted effect of over 60% in size
#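 Compounds, titrated to a top concentration of 110 uM, were incubated 30 min at room temperature with preformed BAZ2B/acetyl-K14 H3 peptide complex (50 nM each). Proximity signal was measured by AlphaScreen after 20 min with beads.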
# G9a block = G9a (human) methyltransferase inhibition; G9a H3K9 monomethylation, AlphaScreen, 2 h; AID 504332; Potency, µM (doses to about 102 µM), without a hit: at the highest dose activity, negative = inhibition, most hits filed as inhibitors; 8.8% of 350,000 active; also: % is scaled to controls: 0 for no effect and ±100 for the full control effect; nearly all actives have a fitted effect of over 75% in size
# Target sequence (Q96KQ7 913-1193 limits assumed): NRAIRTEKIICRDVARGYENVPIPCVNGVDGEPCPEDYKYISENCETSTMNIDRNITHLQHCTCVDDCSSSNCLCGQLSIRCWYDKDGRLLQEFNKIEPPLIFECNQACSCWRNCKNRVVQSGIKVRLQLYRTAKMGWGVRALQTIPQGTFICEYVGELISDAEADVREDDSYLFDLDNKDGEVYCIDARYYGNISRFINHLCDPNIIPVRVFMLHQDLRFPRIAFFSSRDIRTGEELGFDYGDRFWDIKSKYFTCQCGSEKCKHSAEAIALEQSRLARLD
#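 Signal arises when biotinylated H3K9 peptide, once monomethylated, bridges streptavidin donor and antibody-captured acceptor beads. Enzyme at 20 nM was preincubated 15 min with test compounds; peptide 500 nM and SAM 20 uM then reacted for 2 h.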
# * = called active by the depositor; u = inconclusive; x = no result given; [ ] = another dose, or the depositor's remark. Calls follow the shape of the dose curve; as a rule, active = well fitted curve in the direction sought with a large enough effect; inconclusive = small, poorly fitted or top-dose-only effect, or another doubt; inactive = no such curve, though single readings can be large; an effect the other way counts as inactive or inconclusive. Potency is read from the fitted curve at half-maximal effect.
SMILES,HP1b binding inh,JMJD2A Tudor,L3MBTL1 block,Sfp inh,BAZ2B block,G9a block
COc1ccc(Br)cc1CN1CCCCCC1,-24%,22µM*,-3%,13%,u,32µM*
CCOC(=O)c1ccc(NC(=O)COc2ccccc2CNCCc2ccccc2)cc1,11%,-30%,7%[11.4 µM],50µM*,15%,-50%
COc1ccc(NC(C)=[N+](C)CCNS(=O)(=O)c2ccc(Cl)cc2)cc1,u,25µM*,x,71µM*,56µM*,u
Cc1onc(-c2c(Cl)cccc2Cl)c1C(=O)NCc1ccco1,34%,-10%,-12%,-1%,3%,17%
COc1ccc(/C=C2\N=C(C)OC2=O)cc1OC(C)=O,10%,-14%,x,-17%,-2%,28µM*
N/C(=N\OC(=O)c1ccccc1)c1ccccn1,34%,-4%,-7%,1%,-32%,x
OC1(c2ccccc2Cl)NN=C2CCCCCN21 (stereo not drawn),-21%,5.6µM*,6%,1%,-18%,79µM*
COc1ccccc1C(=O)Nc1ccc2c(c1)nc1n2CCN(C2CCCCC2)C1,6%,u,x,-5%,-20%[57.1 µM],32µM*
C=CCOc1ccc(/C=C2\N=C(C)OC2=O)cc1OC,-5%,-13%,x,4%,-12%,x
C=CCn1c(N2CCN(c3ccc(OC)cc3)CC2)nc2c1c(=O)[nH]c(=O)n2C,49%,-14%,-10%,15%,-31%,50µM*
Cc1cccc(-c2nsc(SCC(=O)c3ccc(Cl)cc3)n2)c1,81%,44%,27%,-11%,13%,-12%
Cc1ccc(-n2c(=O)c3c4c(sc3n(Cc3cc(=O)n5cc(Cl)ccc5n3)c2=O)CCC4)cc1C,1%,-20%,x,x,2%,6%[59 µM]
Oc1c(Br)cc(Cl)cc1C=Nc1ccc(N2CCOCC2)cc1,33%,-19%,-4%,-5%,-13%,u
Cc1cccc(NC(=O)CSc2cc(C(=O)c3nccn3C)c3ccccc3n2)c1,20%,u,1%,15%,-6%,13µM*
COc1ccc(CCNC(=O)C(=O)NCC(c2cccnc2)N2CCN(c3ccccc3)CC2)cc1 (stereo not drawn),46%,-16%,x,x,-37%,-28%[59 µM]
Cc1ccc(OCC(O)CN2CCOCC2)c(C)c1 (stereo not drawn),1%,89µM*,9%,6%,-36%,89µM*
Clc1nc(Oc2ccccc2)nc(-c2cn(-c3ccccc3)c3ccccc23)n1,30%,u,3%,-5%,u,40µM*
O=C(CCn1c(=S)oc2ccccc21)Nc1cccc(O)c1,16%,-1%,x,9%,8%,-31%
CCN(CC)S(=O)(=O)c1cccc(C(=O)c2c(C)cc3ccccn23)c1,50%,-15%,0%,-9%,-2%,19%[59 µM]
CCN(C(=O)c1cc2c(s1)-c1c(C)cccc1OC2)c1cc(C)ccc1C,130%,91%,x,x,53%,88%[59 µM]
C#CCOCCOCCOCCNc1nc(N2CCN(C(=O)[C@H](CCCCN)n3cc(CN)nn3)CC2)nc(N2CCN(C(=O)[C@H](CCCCN)n3cc([C@@H](N)CC(N)=O)nn3)CC2)n1,13%,35µM*,x,x,x,x
CCN(CC)c1ccc(-n2nc3cc(C)c(NC(=O)c4ccccc4C)cc3n2)c(C)c1,129%,47%,x,x,37%,95%[59 µM]
COc1cc(/C=C(/C#N)C(=O)NC(C)c2ccccc2)cc(OC)c1O (stereo not drawn),-16%,-24%,x,-9%,u,14µM*
O=C(N/N=C/c1ccncc1)c1ccccn1,40%,0%,x,u,50µM*,2µM*
CCCC(=O)c1c(NCCO)cc(C)oc1=O,25%,6%,x,-7%,-10%,45%[59 µM]
CCN(CC(=O)Nc1ccc(OC)cc1)C(=O)c1ccc([N+](=O)[O-])cc1,12%,10µM*,x,-22%,5%,1%
CCOc1cc(/C=C2/C(=N)N3N=C(CC)SC3=NC2=O)ccc1OC(=O)c1ccco1,-3%,-33%,x,-6%,-17%,x
CC[n+]1c(/C=C2/C=C(C)CC(C)C2)sc2ccccc21 (stereo not drawn),-4%,32µM*,x,45µM*,u,7.9µM*
